Laboratory results as given in PubChem BioAssay (EPA / NIEHS).
Calls of active or inactive are those of the source. Rule for the calls: active = hit-call score of the fitted dose curve at least 0.9, where 1 is the maximum; inactive = score below 0.9.

How the values were obtained:
Settings in all cases: mRNA level, 48 h; actives raise or lower the signal
[1] = read-out: ATP-citrate lyase (ACLY), ACLY (gene 47); experiment: LTEA_HepaRG_ACLY: Life Technologies and Expression Analysis (LTEA) Assay for ATP-citrate lyase (ACLY) using HepaRG (AID 2283466)
In short: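 Differentiated HepaRG cells exposed 48 h in serum-free induction medium to eight half-log concentrations up to 100 uM in 0.5% DMSO, duplicates. Transcript measured by Fluidigm TaqMan qRT-PCR, normalized to ACTB, GAPDH, POLR2A; bidirectional fit versus DMSO.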

[2] = read-out: Peroxisomal acyl-coenzyme A oxidase 1 (ACOX1) gene, ACOX1 (gene 51); experiment: LTEA_HepaRG_ACOX1: Life Technologies and Expression Analysis (LTEA) Assay for Peroxisomal acyl-coenzyme A oxidase 1 (ACOX1) gene using HepaRG (AID 2283467)
In short: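 HepaRG cells, plated 48 h then switched to serum-free induction medium, were exposed in duplicate for 48 h to 8-point half-log concentrations up to 100 uM in 0.5% DMSO. ACOX1 mRNA was measured by qRT-PCR, normalized to ACTB/GAPDH/POLR2A, and fitted bidirectionally versus DMSO.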

[3] = read-out: Alkaline Phosphatase, Placental (ALPP) gene, ALPP (gene 250); experiment: LTEA_HepaRG_ALPP: Life Technologies and Expression Analysis (LTEA) Assay for Alkaline Phosphatase, Placental (ALPP) gene using HepaRG (AID 2283468)
In short: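 Differentiated human HepaRG cells were plated and cultured 48 h, then exposed in duplicate for 48 h in serum-free induction medium to eight half-log concentrations from 100 uM in 0.5% DMSO. ALPP mRNA was measured by TaqMan qRT-PCR, normalized to ACTB, GAPDH, POLR2A.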

[4] = read-out: Bcl-2 (BAD) gene, BAD (gene 572); experiment: LTEA_HepaRG_BAD: Life Technologies and Expression Analysis (LTEA) Assay for Bcl-2 (BAD) gene using HepaRG (AID 2283469)
In short: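 Differentiated HepaRG cells were exposed in duplicate in 0.5% DMSO for 48 h to eight-point half-log concentrations up to 100 uM. BAD mRNA was measured by Fluidigm TaqMan qRT-PCR, normalized to ACTB, GAPDH and POLR2A, and fitted bidirectionally against DMSO.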

[5] = read-out: Bcl-2 (BAX) gene, BAX (gene 581); experiment: LTEA_HepaRG_BAX: Life Technologies and Expression Analysis (LTEA) Assay for Bcl-2 (BAX) gene using HepaRG (AID 2283470)
In short: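 HepaRG (human liver), 48 h exposure, duplicate wells. 8-pt curve, half-log from 100 uM, 0.5% DMSO. BAX transcript by TaqMan qRT-PCR; ACTB/GAPDH/POLR2A normalization; gain or loss vs DMSO baseline.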

[6] = read-out: adenosine kinase (ADK) gene, ADK (gene 132); experiment: LTEA_HepaRG_ADK: Life Technologies and Expression Analysis (LTEA) Assay for adenosine kinase (ADK) gene using HepaRG (AID 2283471)
In short: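 ADK expression quantified by qRT-PCR, normalised to three housekeeping genes, after 48 h exposure of HepaRG cells to eight concentrations (top 100 uM, half-log steps, duplicate, 0.5% DMSO). Up- or down-regulation fitted relative to vehicle.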

[7] = read-out: Alpha-fetoprotein (AFP) gene, AFP (gene 174); experiment: LTEA_HepaRG_AFP: Life Technologies and Expression Analysis (LTEA) Assay for Alpha-fetoprotein (AFP) gene using HepaRG (AID 2283472)
In short: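 HepaRG, single lot; 48 h post-plating -> serum-free induction medium; cpd 8-pt, 100 uM top, half-log, 0.5% DMSO, duplicate, 48 h. RNA -> qRT-PCR AFP, norm ACTB/GAPDH/POLR2A. Bidirectional fit vs DMSO.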

[8] = read-out: Apolipoprotein A-V (APOA5) gene, APOA5 (gene 116519); experiment: LTEA_HepaRG_APOA5: Life Technologies and Expression Analysis (LTEA) Assay for Apolipoprotein A-V (APOA5) gene using HepaRG (AID 2283474)
In short: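 Differentiated human HepaRG cells were exposed in duplicate for 48 h to eight half-log concentrations from 100 uM in 0.5% DMSO. APOA5 mRNA was quantified by TaqMan qRT-PCR, normalized to ACTB, GAPDH and POLR2A, and fitted bidirectionally against DMSO.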

[9] = read-out: Apoptosis regulator Bcl-2 (Homo sapiens) (UniProt P10415); experiment: LTEA_HepaRG_BCL2: Life Technologies and Expression Analysis (LTEA) Assay for Bcl-2 gene using HepaRG (AID 2283475)
In short: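 HepaRG, plated 48 h then switched to serum-free induction medium; dosed 48 h, 8 conc. (max 100 uM, half-log steps), duplicate, 0.5% DMSO. Lysis in RLT, RNA isolated, TaqMan qRT-PCR for BCL2; ACTB/GAPDH/POLR2A normalisation; bidirectional fit vs DMSO.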

[10] = read-out: Caspase-3 (Homo sapiens) (UniProt P42574); experiment: LTEA_HepaRG_CASP3: Life Technologies and Expression Analysis (LTEA) Assay for cysteine-aspartic acid protease (CASP3) using HepaRG (AID 2283477)
In short: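 Differentiated human HepaRG cells in serum-free induction medium were exposed 48 h to 8-point half-log concentrations from 100 uM (0.5% DMSO vehicle). CASP3 mRNA was measured by qRT-PCR, normalised to ACTB, GAPDH and POLR2A, with bidirectional fitting against DMSO.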

[11] = read-out: Cytochrome P450 (CYP24A1), CYP24A1 (gene 1591); experiment: LTEA_HepaRG_CYP24A1: Life Technologies and Expression Analysis (LTEA) Assay for Cytochrome P450 (CYP24A1) using HepaRG (AID 2283478)
In short: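 Differentiated HepaRG cells, pre-cultured 48 h, were exposed in duplicate for 48 h in serum-free induction medium to 8 half-log concentrations (top 100 uM, 0.5% DMSO). CYP24A1 mRNA was quantified by TaqMan qRT-PCR, normalized to ACTB/GAPDH/POLR2A, fitted bidirectionally versus DMSO.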

[12] = read-out: Cytochrome P450 (CYP1A2), CYP1A2 (gene 1544); experiment: LTEA_HepaRG_CYP1A2: Life Technologies and Expression Analysis (LTEA) Assay for Cytochrome P450 (CYP1A2) using HepaRG (AID 2283479)
In short: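 Differentiated human HepaRG cells in serum-free induction medium were exposed in duplicate for 48 h to 8-point half-log concentrations up to 100 uM in 0.5% DMSO. CYP1A2 mRNA measured by qRT-PCR, normalized to ACTB, GAPDH, POLR2A; bidirectional fit vs DMSO.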

[13] = read-out: cysteine-aspartic acid protease (CASP8), CASP8 (gene 841); experiment: LTEA_HepaRG_CASP8: Life Technologies and Expression Analysis (LTEA) Assay for cysteine-aspartic acid protease (CASP8) using HepaRG (AID 2283480)
In short: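 Differentiated HepaRG cells in serum-free induction medium, 48 h exposure, eight-point half-log series from 100 uM in 0.5% DMSO, duplicates. CASP8 mRNA by qRT-PCR, normalized to ACTB, GAPDH, POLR2A; bidirectional fit versus DMSO.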

[14] = read-out: Cytochrome P450 2C19 (Homo sapiens) (UniProt P33261); experiment: LTEA_HepaRG_CYP2C19: Life Technologies and Expression Analysis (LTEA) Assay for CYP2C19 using HepaRG (AID 2283482)
In short: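 Differentiated human HepaRG cells were exposed for 48 h in serum-free induction medium to 8 concentrations (top 100 uM, half-log steps, 0.5% DMSO). CYP2C19 mRNA was measured by qRT-PCR, normalized to ACTB/GAPDH/POLR2A, and fitted bidirectionally against DMSO.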

[15] = read-out: CYP2C8 (gene 1558); experiment: LTEA_HepaRG_CYP2C8: Life Technologies and Expression Analysis (LTEA) Assay for CYP2C8 using HepaRG (AID 2283483)
In short: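 Differentiated HepaRG cells in serum-free induction medium exposed 48 h in duplicate to 8 half-log concentrations from 100 uM in 0.5% DMSO. CYP2C8 mRNA by qRT-PCR normalized to ACTB, GAPDH, POLR2A; bidirectional fit versus DMSO.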

[16] = read-out: CYP2C9 (gene 1559); experiment: LTEA_HepaRG_CYP2C9: Life Technologies and Expression Analysis (LTEA) Assay for CYP2C9 using HepaRG (AID 2283484)
In short: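 Differentiated human HepaRG cells in serum-free induction medium were exposed 48 h to chemicals in 8-point half-log series from 100 uM (0.5% DMSO), in duplicate. CYP2C9 mRNA was measured by qRT-PCR, normalized to ACTB/GAPDH/POLR2A, with bidirectional fitting versus DMSO.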

[17] = read-out: CYP2E1 (gene 1571); experiment: LTEA_HepaRG_CYP2E1: Life Technologies and Expression Analysis (LTEA) Assay for CYP2E1 using HepaRG (AID 2283485)
In short: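 Human liver line HepaRG, plated 48 h, then serum-free induction medium + chemical x 48 h; 8-pt CRC from 100 uM, half-log, 0.5% DMSO, n=2. Readout: CYP2E1 mRNA qRT-PCR vs ACTB/GAPDH/POLR2A; bidirectional fit vs DMSO.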

[18] = read-out: Bcl-2 (BID) gene, BID (gene 637); experiment: LTEA_HepaRG_BID: Life Technologies and Expression Analysis (LTEA) Assay for Bcl-2 (BID) gene using HepaRG (AID 2283476)
In short: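 Transcript levels of BID, measured by qRT-PCR and normalized to three housekeeping genes, were fitted bidirectionally against DMSO controls. Cells were HepaRG, dosed 48 h at up to 100 uM.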

[19] = read-out: Cytochrome P450 (CYP2B6), CYP2B6 (gene 1555); experiment: LTEA_HepaRG_CYP2B6: Life Technologies and Expression Analysis (LTEA) Assay for Cytochrome P450 (CYP2B6) using HepaRG (AID 2283481)
In short: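 Differentiated HepaRG cells, serum-free induction medium, exposed 48 h in duplicate to 8-point half-log concentrations from 100 uM in 0.5% DMSO. CYP2B6 mRNA by qRT-PCR, normalized to ACTB, GAPDH, POLR2A; bidirectional fit versus DMSO.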

[20] = read-out: BCL2L11 (gene 10018); experiment: LTEA_HepaRG_BCL2L11: Life Technologies and Expression Analysis (LTEA) Assay for Bcl-2 (BCL2L11) gene using HepaRG (AID 2283473)
In short: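 Differentiated human HepaRG cells in serum-free induction medium were exposed in duplicate for 48 h to eight concentrations (top 100 uM, half-log steps, 0.5% DMSO). BCL2L11 mRNA was quantified by TaqMan qRT-PCR, normalized to ACTB/GAPDH/POLR2A, bidirectional fit versus DMSO.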

Measured: AC50

Caspase-3 (Homo sapiens), sequence (P42574 whole entry, looked up): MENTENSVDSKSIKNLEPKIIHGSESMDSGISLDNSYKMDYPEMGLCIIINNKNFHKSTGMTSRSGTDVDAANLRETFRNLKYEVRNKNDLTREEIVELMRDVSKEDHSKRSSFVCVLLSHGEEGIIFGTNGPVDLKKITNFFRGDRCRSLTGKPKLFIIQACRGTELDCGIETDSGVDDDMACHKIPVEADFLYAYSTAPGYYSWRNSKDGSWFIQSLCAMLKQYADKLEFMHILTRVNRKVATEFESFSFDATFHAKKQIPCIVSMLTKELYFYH
Apoptosis regulator Bcl-2 (Homo sapiens), sequence (P10415 whole entry, looked up): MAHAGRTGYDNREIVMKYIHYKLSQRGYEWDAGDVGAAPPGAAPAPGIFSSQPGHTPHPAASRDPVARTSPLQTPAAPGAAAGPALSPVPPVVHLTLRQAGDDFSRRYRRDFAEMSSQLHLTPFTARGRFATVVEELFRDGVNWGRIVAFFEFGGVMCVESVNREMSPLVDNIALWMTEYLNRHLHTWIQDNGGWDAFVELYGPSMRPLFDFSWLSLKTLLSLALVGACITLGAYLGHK
Cytochrome P450 2C19 (Homo sapiens), sequence (P33261 whole entry, looked up): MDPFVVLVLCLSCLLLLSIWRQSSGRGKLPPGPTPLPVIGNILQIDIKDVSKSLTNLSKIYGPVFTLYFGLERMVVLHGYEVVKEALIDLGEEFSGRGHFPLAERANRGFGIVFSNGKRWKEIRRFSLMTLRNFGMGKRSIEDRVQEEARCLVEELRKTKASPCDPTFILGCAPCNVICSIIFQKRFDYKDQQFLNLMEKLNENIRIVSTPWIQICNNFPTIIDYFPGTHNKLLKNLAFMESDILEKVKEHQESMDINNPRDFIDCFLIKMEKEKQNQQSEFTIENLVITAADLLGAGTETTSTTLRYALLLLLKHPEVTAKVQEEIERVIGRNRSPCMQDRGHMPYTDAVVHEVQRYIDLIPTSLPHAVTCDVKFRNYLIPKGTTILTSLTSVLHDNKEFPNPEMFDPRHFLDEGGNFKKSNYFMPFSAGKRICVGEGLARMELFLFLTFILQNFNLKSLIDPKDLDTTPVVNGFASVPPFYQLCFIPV

CCOc1nc(C(Cl)(Cl)Cl)ns1
active: [1] 23.8 µM | [2] 1.11 µM | [3] 2.14 µM | [4] 1.3 µM | [5] 1.39 µM | [6] 1.06 µM | [7] 1.77 µM | [8] 1.44 µM | [9] 1.51 µM | [10] 1.05 µM | [11] 1.93 µM | [12] 0.939 µM | [13] 1.08 µM | [14] 14.9 µM | [15] 1.14 µM
inactive: [16] | [17]

COc1ccc(-c2ccccc2)cc1NNC(=O)OC(C)C
inactive: [1] | [2] | [3] | [4] | [5] | [6] | [7] | [8] | [9] | [18] | [10] | [11] | [13] | [19] | [14] | [15] | [16] | [17]

CCOP(=O)(OCC)Oc1nc(Cl)c(Cl)cc1Cl
inactive: [1] | [3] | [4] | [5] | [6] | [10] | [11] | [13]
active: [2] 74.9 µM | [7] 75.9 µM | [20] 76.6 µM | [8] 83.8 µM | [9] 68.4 µM | [19] 83.6 µM | [14] 80.7 µM | [15] 84.5 µM | [16] 93 µM | [17] 76 µM

CO/N=C(/C1=NOCCO1)c1ccccc1Oc1ncnc(Oc2ccccc2Cl)c1F
active: [1] 12.5 µM | [2] 15.4 µM | [3] 5.39 µM | [5] 31.3 µM | [7] 18.2 µM | [8] 23.6 µM | [9] 29.7 µM | [12] 13.1 µM | [14] 29.5 µM | [15] 25.8 µM | [16] 25.2 µM | [17] 7.94 µM
inactive: [4] | [6] | [10] | [13]

O=P(O)(O)CCCl
inactive: [1] | [2] | [3] | [4] | [5] | [6] | [7] | [8] | [9] | [10] | [13] | [15] | [16] | [17]
active: [14] 0.396 µM

COC(=O)N(C(=O)N1CO[C@@]2(C(=O)OC)Cc3cc(Cl)ccc3C2=N1)c1ccc(OC(F)(F)F)cc1
active: [2] 40 µM | [7] 40 µM | [12] 10.4 µM | [14] 9.46 µM | [16] 64.8 µM | [17] 24 µM
inactive: [1] | [3] | [4] | [5] | [6] | [8] | [9] | [10] | [11] | [13] | [15]

C=CCOC(=O)C(C)(C)OC(=O)c1cc(-n2c(=O)cc(C(F)(F)F)n(C)c2=O)ccc1Cl
inactive: [1] | [2] | [3] | [4] | [5] | [6] | [7] | [8] | [9] | [18] | [10] | [11] | [12] | [13] | [14] | [15] | [16] | [17]
active: [19] 6.65 µM
